# The list is not random: actives were taken first. Their share in the collection is about 5.3%.
# ALR inh: inhibitors of human ALR sulfhydryl oxidase, primary screen, biochemical, H2O2 detection, HRP-luminol luminescence, single point; FAD-linked sulfhydryl oxidase ALR (Homo sapiens), P55789; inhibition, % (no concentration beside the values); purified ALR, DTT oxidation; hit rate 3.8% among 290,000;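 active means mean replicate inhibition above about 79%, with every replicate also reaching it, limit read from the data; inconclusive means only one of the two criteria met; inactive means mean below limit and not every replicate reaching it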
# Target sequence (P55789 whole entry, looked up): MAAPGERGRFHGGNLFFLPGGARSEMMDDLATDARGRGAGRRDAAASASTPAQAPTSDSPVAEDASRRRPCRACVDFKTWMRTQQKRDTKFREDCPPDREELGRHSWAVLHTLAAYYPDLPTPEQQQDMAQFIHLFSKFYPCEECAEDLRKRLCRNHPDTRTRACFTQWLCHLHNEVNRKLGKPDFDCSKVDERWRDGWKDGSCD
# Mot1-301 SUMO: yeast Mot1-301 growth rescue at high temperature, primary screen, SUMOylation pathway inhibitor project, S. cerevisiae, ATP luminescence, 38.5C; S. cerevisiae Mot1-301 growth rescue; percent above DMSO median, 100 means doubled; growth rescue, % at 18.8 µM; hit rate 1% among 320,000; AID 2716, 2010;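 active means every valid replicate shows activation above 250% relative to neutral control wells; inactive means the rest, any valid replicate at or below 250%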;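 further: OY570 slx delta 5 strain wells were the positive control but not used for scaling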
# HIF activator: HIF pathway transcriptional activators, primary screen, cell-based, U2OS HRE-luciferase, luminescence | activation, % at 7.5 µM (by protocol) | hit rate 0.32% among 300,000 | U2OS HRE-luciferase reporter; normalized: DMSO 0%, desferrioxamine 100% | AID 1910, 2009;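 active means mean activation of at least 10% of the iron chelator positive control signal, with at least half of replicates also reaching 10%; inconclusive means mean and replicate majority disagree about reaching 10%; inactive means mean and most replicates under 10%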
# PfM18AAP inh: PfM18AAP inhibitors, malaria aminopeptidase, primary screen, biochemical, QFRET, recombinant enzyme. M18 aspartyl aminopeptidase (Plasmodium falciparum 3D7). H-Glu-NHMec fluorogenic cleavage. inhibition, % at 7.35 µM. hit rate 1.2% among 290,000. AID 1822, 2009;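 active means inhibition above the campaign mean inhibition over all tested compounds plus 3 SD, cut at about 28% in these data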;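 further: 0% = plate median of test compound wells and 100% = 2 mM ZnCl2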
# * marks the source's active call; other numbers are inactive results; ? = inconclusive; . = no result shown.
SMILES,ALR inh,Mot1-301 SUMO,HIF activator,PfM18AAP inh
O=C(CSc1nc2c(sc3ccccc32)c(=O)n1CCCN1CCCC1)NCC1CCCO1 (configuration not stated),-3,1,1,8
CCOC(=O)C1CCCN(C(=O)c2cc3c(OC)c(OC)c(OC)cc3[nH]2)C1 (configuration not stated),-6,25,0,-1
COc1ccc(NC(=O)CN2C(=O)/C(=C3\SC(=S)N(C4CCS(=O)(=O)C4)C3=O)c3ccccc32)cc1 (configuration not stated),-10,-19,0,4
CCOC(=O)C1=C(SCC(=O)Nc2ccccc2)NC(=O)C(C#N)C12CCCCC2 (configuration not stated),89*,10,0,10
O=c1/c(=C/c2ccc(O)cc2)sc2n1CCCN=2,98*,-16,.,19
S=c1[nH]ncn1NCc1ccc(Cl)cc1Cl,89*,8,0,26
Cc1ccc(/C=C/c2ccc(N(C)C)cc2)[n+](C)c1,99*,164,5,7
O=C(CSc1ncnc2nc[nH]c12)c1ccc(Cl)cc1,87*,8,0,11
FC(F)(F)c1ccc(C2[C@H]3CN(Cc4cccnc4)[C@H](c4ccccc4)C34CC2(c2ccccc2)C4)cc1 (some centres not stated),-16,-2,-1,.
O=C1CCCC(O)=C1C=Nc1cccc(C(F)(F)F)c1,-1,116,714*,-4
O=C(CCN1CCC(c2ccccc2)C1)c1cccs1 (configuration not stated),46,36,0,5
Cc1[nH]c2ccccc2c1/C=N/NC(=O)Cc1cccs1,94*,-16,0,-2
CC1CCN(CCCCOc2ccc(Br)cc2)CC1,-7,161,0,0
O=C(NC1CC1)c1ccc2snnc2c1,.,5,0,-1
CCOc1ccccc1NC(=O)c1ccc2c(c1)C(=O)N(CC)C2=O,-2,16,3,-2
Oc1c(Br)cc(Br)cc1CNc1ccccn1,98*,288*,0,1
COc1cc(OC)cc(C(=O)N2CCCC(Nc3ccc(F)cc3)C2)c1 (configuration not stated),99*,-22,0,0
Cc1cccc(NC(=S)Nc2cccc(C)n2)n1,-1,-3,-1,-6
COc1ccc(C(=O)NCCCCCC(=O)N/N=C/c2ccco2)cc1OC,3,18,0,0
CCOC(=O)Cc1csc(NC(=O)CSc2nccn2C)n1,99*,309,0,-14
COc1cccc(N2CCN(Cc3nnnn3C3CCCCC3)CC2)c1,89*,12,0,5
Cc1cc(Cl)ccc1OCCCC(=O)NO,99*,19,3,17
O=C(Nc1ccc(Br)cc1)C(c1ccccc1)c1ccccc1,-5,801*,0,-2
CN(C(=O)CSC(=O)c1ccccc1)c1ccccc1,1,-1,0,2
CNC(=O)CSc1nc2[nH]ncc2c(=O)[nH]1,4,6,0,30*
SMILES,ALR inh,Mot1-301 SUMO,HIF activator,PfM18AAP inh
COc1ccc(C(=O)/C=C/C(=O)N(CC(=O)NC2CCCCC2)CC2CCCO2)c(O)c1 (configuration not stated),.,-4,16*,-3
CC(=O)Nc1cccc(Nc2nc(-c3ccccc3F)nc3ccccc23)c1,98*,2,0,-3
Cc1ccc(NS(=O)(=O)N2CCOCC2)cc1,-10,-10,0,2
CCCCC(CCCCl)C(=O)Nc1ccccc1 (configuration not stated),-4,-9,-1,-9
Cc1ccc(NC2CCCN(C(=O)c3cc(C(C)C)[nH]n3)C2)cc1C (configuration not stated),99*,-3,0,13
CC(C)c1c(C#N)c(N)nc(SCC(=O)c2cc3ccccc3oc2=O)c1C#N,-10,5,0,3
Oc1ccc(Cl)cc1CNc1cccc2cccnc12,.,-7,-1,31*
CCN(CCO)c1ccc(NC(=S)Nc2cccc(S(=O)(=O)N(C)C)c2)cc1,99*,9,1,10
S=c1[nH]nc(-c2ccccn2)n1/N=C/c1ccc(Cl)cc1,73,21,0,6
COC(=O)c1c(C)c(OC(=O)c2c(C)cc(O)c(C=O)c2O)cc(C)c1O,-5,-21,0,.
Cc1cc(C(=O)NN=C2CCCC2)c2ccccc2n1,.,-5,1,.
CC(=O)Nc1ccc(NC(=O)CSc2cn(CC(=O)N3CCOCC3)c3ccccc23)cc1,99*,13,0,3
O=C(CSc1nnnn1-c1ccccc1)CC(=O)Nc1ccc(Cl)cc1,3,27,0,8
Cc1ccc(-c2nc(NCc3ccco3)n(C(=O)c3ccco3)n2)cc1,.,3,4,-6
Cc1oc(-c2ccc(Cl)cc2)nc1CS(=O)CC(=O)NC1CC1 (configuration not stated),99*,-1,0,-4
O=C(O)/C=C\C(=O)Nc1ccccc1N1CCN(c2ccccc2)CC1,98*,208,1,-7
Cc1cc(C)cc(N(C(C)C(=O)NCc2ccc3c(c2)OCO3)S(C)(=O)=O)c1 (configuration not stated),-8,-5,0,2
Cc1ccc(N2CCN(S(=O)(=O)N3CCCCC3)CC2)cc1Cl,-2,.,0,-3
CCOc1cc(/C=N/NC(=O)c2ccccc2-n2cccc2)ccc1O,99*,-11,.,.
Oc1ccc(NC(=S)Nc2ccc(O)cc2)cc1,99*,-9,0,12
Cc1oc(C(=O)Nc2ccc(C(=O)O)cc2)cc1COc1ccccc1,97*,.,0,6
CCN(CC(=O)Nc1ccc(NC(C)=O)cc1)C(=O)Cc1ccc(Cl)c(Cl)c1,.,.,0,6
CC1(OC(=O)c2ccc(Cl)nc2)C(=O)C=C2C=C(c3ccc(C#N)cc3)OC=C2C1=O (configuration not stated),-7,365,0,.
CCCN1C(=O)SC(CC(=O)Nc2ccc(C)cc2)C1=O (configuration not stated),-8,7,0,-14
CCOc1ccc(-n2c(Cc3cc(=O)[nH]c(=O)[nH]3)nnc2SC(C)C)cc1,1,9,0,1
Cc1cc(=O)[nH]c2c(C)cc(S(=O)(=O)Nc3ccc(O)cc3)cc12,99*,-1,-7,-4
